Most compounds without a hit are left out; they make up all but 12% or so of the library.
BAZ2B inh = BAZ2B (human) inhibition; Q9UIF8; AlphaScreen BAZ2B-H3K14Ac peptide displacement; Potency, µM (series often up to 114 µM), usual class: inhibitors; 4.4% of 360,000 active; note: nearly all actives have a fitted effect of over 60% in size
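AlphaScreen luminescence quantifies BAZ2B engagement of H3K14Ac peptide; the protein and biotinylated peptide are both at 50 nM final, buffer PBS pH 7.4 with 0.01% Tween-20, all steps at room temperature.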
JMJD2A Tudor inh = inhibitors of human JMJD2A Tudor domain; 4.4% of 390,000 active; Potency, µM (top dose mostly 114 µM), usual class: inhibitors; AlphaScreen JMJD2A-Tudor / H3K4me3 peptide binding; AID 504339; note: nearly all actives have a fitted effect of over 50% in size
Sfp PPTase inh = Sfp phosphopantetheinyl transferase inhibition; Q9F4F7; Biochemical Sfp PPTase activity, qHTS; Potency, µM, most hits filed as inhibitors; 3.5% of 310,000 active; AID 1490;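 note: the enzyme is Sfp with the accession as filed and its product quenches rhodamine fluorescence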
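Buffer: 50 mM Hepes-Na pH 7.6, 10 mM MgCl2, 0.01% Nonidet P-40, 0.01% BSA. Enzyme 15 nM, pre-exposed to compound 15 min; substrates then added and fluorescence change tracked over 30 min.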
G9a block = blocks human histone lysine methyltransferase G9a. 8.8% of 350,000 active. G9a H3K9 monomethylation, AlphaScreen, 2 h. Potency, µM (titrated, usually from 102 µM), hits mostly inhibitors. AID 504332; note: nearly all actives have a fitted effect of over 75% in size
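Readings reflect AlphaScreen signal from monomethyl-H3K9 antibody detection. HMT at 20 nM; substrate b-H3K9 500 nM; cofactor SAM 20 uM; 2 h RT reaction; compounds tested as titrations in qHTS with 15 min preincubation.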
HP1b binding inh = inhibitors of HP1-beta chromodomain binding to methylated histone tails; AlphaScreen HP1-beta / biotin-H3K9me3 peptide binding; Potency, µM (series often up to 114 µM), usual class: inhibitors; 0.56% of 390,000 active; AID 540317; note: nearly all actives have a fitted effect of over 70% in size
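HP1-beta protein (50 nM final) preincubated 30 min at room temperature with biotinylated H3(1-18)K9me3 peptide (50 nM) in PBS pH 7.4, 0.01% Tween-20, then compound added for 30 min. AlphaScreen streptavidin donor/nickel chelate acceptor beads (10 ug/mL final), 30 min dark, luminescence read.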
Of the large screens only hits and unclear results are named; the others gave an inactive call; ! = not active in a repeat. Calls come from the whole dose curve; as a rule, active = well fitted curve in the direction sought with a large enough effect; inconclusive = small, poorly fitted or top-dose-only effect, or another doubt; inactive = no such curve, though single readings can be large; an effect the other way counts as inactive or inconclusive.

CCCNC(=O)CN1CCN(c2ncc(NC(=O)c3ccc(Cl)cc3)cc2C(=O)O)CC1	BAZ2B inh 50.1µM, JMJD2A Tudor inh 70.8µM, G9a block inconclusive (no result: Sfp PPTase inh)
CCCCC1=CC2=C(c3ccco3)C(=O)C(C)(OC(=O)c3ccc(OC)cc3)C(=O)C2=CN1C1CCCCC1 (stereo unspecified)	BAZ2B inh inconclusive, JMJD2A Tudor inh inconclusive, Sfp PPTase inh 56.2µM!, G9a block inconclusive
O=C1[C@@H]2[C@H]3[C@H](O)[C@H](O)C/C(=N/OCc4ccccc4)[C@H]3CC[C@H]2C(=O)N1c1ccc(F)cc1F	none (no result: BAZ2B inh, JMJD2A Tudor inh, G9a block, HP1b binding inh)
Cc1ccc(/C=N/NC(=O)c2cc(C3CC3)nc3ccccc23)o1	BAZ2B inh inconclusive, Sfp PPTase inh 50µM
O=c1c2cc(N3CCOCC3)ccc2[nH]c(=S)n1CCCN1CCCCCC1	none
CCOc1ccc(CN2CCN(C(=O)c3ccccc3)CC2)cc1	BAZ2B inh inconclusive, G9a block inconclusive, HP1b binding inh inconclusive
COc1ccc(N2CCN(C(=O)COC(=O)CNC(=O)c3ccc(C)cc3)CC2)cc1	G9a block 40µM (no result: Sfp PPTase inh)
O=C(COC(=O)Cc1c(F)cccc1Cl)Nc1ccc2[nH]c(=O)[nH]c2c1	none (no result: BAZ2B inh, Sfp PPTase inh, G9a block)
O=C(CSc1nnc(-c2ccc(F)cc2)o1)N1CCCc2ccccc21	G9a block 10µM (no result: Sfp PPTase inh)
Cc1ccc(NC(=O)c2cc(-c3ccco3)nc3ccccc23)cc1S(=O)(=O)N1CCOCC1	BAZ2B inh inconclusive, G9a block inconclusive
COc1ccc(-c2csc(NC(=O)CN3C(=O)NC4(CCCC4)C3=O)n2)cc1OC	G9a block 56µM (no result: Sfp PPTase inh)
O=C(O)CSc1c2c(nc3cc(C(=O)Nc4ccc(F)c(Cl)c4)ccc13)CCCC2	BAZ2B inh 50µM (no result: G9a block)
CO[C@H]1C[C@@H]2C[C@H](O)C[C@@H](CC(=O)O[C@@H](/C=C\CC(C)C)C[C@@H]3CC[C@H](C)[C@@H](C1)O3)O2	none (no result: BAZ2B inh, JMJD2A Tudor inh, G9a block, HP1b binding inh)
CCCCCCCC1=CC2=CC(=O)C(C)(O)C(=O)C2=CN1CCCC (stereo unspecified)	none (no result: BAZ2B inh, JMJD2A Tudor inh, G9a block, HP1b binding inh)
O=[N+]([O-])c1cccnc1NCCc1c[nH]c2ccccc12	none
COc1cccc(NC(=O)c2ccc(-c3ccccc3[N+](=O)[O-])o2)c1	BAZ2B inh inconclusive, Sfp PPTase inh 45µM, G9a block inconclusive
O=[N+]1C2=C(CCCC2)N([O-])C12CCCC2	JMJD2A Tudor inh inconclusive
COCCNC(=O)C1(C(F)(F)F)C/C(=C\CCO)CCCO1 (stereo unspecified)	none (no result: BAZ2B inh, G9a block)
O=C(COC(=O)c1ccccc1O)Nc1ncc(Cl)cc1Cl	BAZ2B inh 50µM, JMJD2A Tudor inh inconclusive, G9a block 35µM
Nc1ccc(S(=O)(=O)Nc2ccccn2)cc1	G9a block 25µM!
Cc1cccc(CCNC(=O)C2CCN(c3nc4ccccc4nc3C(F)(F)F)CC2)c1	none (no result: Sfp PPTase inh)
C=CCOc1ccc(Br)cc1/C=C1/SC(=Nc2ccc(C(=O)O)cc2)NC1=O	BAZ2B inh 45µM, JMJD2A Tudor inh inconclusive, G9a block 20µM
COc1cccc(CNc2ccc3c(c2)nc(C)n3C)c1OC	G9a block 35.5µM
COc1ccc(C(=O)N2c3ccccc3C=CC2C#N)cc1 (stereo unspecified)	none
CCc1nn2c(=O)cc(COC(=O)c3ccccc3NC(=O)COc3ccc(C)c(C)c3)nc2s1	none (no result: Sfp PPTase inh)
O=C(O)[C@@H]1CSC2(CCSC2)N1 (stereo partly specified)	Sfp PPTase inh 45µM, G9a block inconclusive (no result: BAZ2B inh, JMJD2A Tudor inh, HP1b binding inh)
COc1ccccc1CNc1ccnc(-c2ccccc2CN(C)C)n1	none (no result: BAZ2B inh, JMJD2A Tudor inh, HP1b binding inh)
C[C@@H](C(=O)Nc1nc(-c2ccccn2)cs1)N1C(=O)C2CCCCC2C1=O (stereo partly specified)	BAZ2B inh 8.9µM, JMJD2A Tudor inh 50µM, Sfp PPTase inh 50µM, G9a block 1.4µM, HP1b binding inh inconclusive
CC(C)(C)c1ccc(C(=O)Oc2ccc3c(c2)OCC3=O)cc1	G9a block 50µM
Cc1cc(C(=O)N/N=C\c2cc(C(C)(C)C)c(O)c(C(C)(C)C)c2)n[nH]1	JMJD2A Tudor inh inconclusive, G9a block 39.8µM
Cn1c(=O)[nH]c(=O)c2[nH]c(CO)nc21	JMJD2A Tudor inh inconclusive (no result: BAZ2B inh, Sfp PPTase inh, G9a block)
COc1ccccc1N1CCN(Cc2nc3ccsc3c(=O)[nH]2)CC1	JMJD2A Tudor inh 3.55µM
COc1cc(NC(=O)Cc2cccs2)cc(OC)c1	HP1b binding inh inconclusive
CS(=O)(=O)Nc1cccc(C2=NN(C(=O)c3cccc([N+](=O)[O-])c3)C(c3cccs3)C2)c1 (stereo unspecified)	BAZ2B inh inconclusive
COc1cc(NC(=O)Cn2ncc3c([nH]c4ccc(C)cc43)c2=O)cc(OC)c1OC	none (no result: Sfp PPTase inh)
O=C(CSc1nc2sc3c(c2c(=O)n1-c1ccccc1)CCCC3)N/N=C/c1ccccc1C(=O)O	BAZ2B inh inconclusive, JMJD2A Tudor inh inconclusive, G9a block 79µM
Fc1ccccc1N1CCN(C(c2ccncc2)c2nnnn2C2CCCC2)CC1 (stereo unspecified)	G9a block 32µM
COc1ccc(C(C)=O)cc1CN1CCCCC1	G9a block inconclusive
C/C(=N/Nc1ccc([N+](=O)[O-])cc1)c1c[nH]c2ccccc12	BAZ2B inh 40µM, JMJD2A Tudor inh inconclusive, G9a block inconclusive, HP1b binding inh inconclusive
Cc1ccc(SCC(=O)NCc2ccco2)cc1	none
Cc1ccc(N2CCN(Cc3nnc(-c4ccc5c(c4)OCO5)o3)CC2)c(C)c1	none (no result: Sfp PPTase inh)
O=C(CN1C(=O)C2CCCCC2C1=O)Nc1nc(-c2ccccn2)cs1 (stereo unspecified)	BAZ2B inh 35µM, JMJD2A Tudor inh 79µM, Sfp PPTase inh 16µM, G9a block inconclusive, HP1b binding inh inconclusive
Cn1c(CSCc2ccccc2)n[nH]c1=S	JMJD2A Tudor inh 7.94µM, G9a block 7.94µM
Cc1cccc(C)c1NC(=O)CN1C(=O)CCSc2ccc(S(=O)(=O)N3CCCC3)cc21	none
O=C(O)c1ccc(N/N=C/c2ccc3nccnc3c2)cc1	G9a block 50µM
Cc1cc(C)cc(NC2=CC(=O)CC(c3ccco3)C2)c1 (stereo unspecified)	none
O=C(NC(=O)c1ccc(F)cc1F)Nc1ccc(Cl)cc1	G9a block 44.7µM
CCCCN(CCCC)CCNC(=O)c1cc(-c2cccnc2)nc2ccc(S(=O)(=O)N3CCC(C)CC3)cc12	none (no result: Sfp PPTase inh)
Clc1ccccc1Cn1nnc2c(N3CCCC3)ncnc21	none
O=C(COc1ccccc1)Nc1cc(Cl)ccc1Cl	none (no result: G9a block)
CCCCCCCCc1nc(SC(C)C(=O)O)n[nH]1 (stereo unspecified)	G9a block inconclusive
CCOc1ccccc1CNC(=O)C1CCN(S(=O)(=O)c2c(C)noc2/C=C/c2ccccc2F)CC1	none (no result: Sfp PPTase inh)
COc1ccc(N2CCN(C(=O)COc3ccccc3)CC2)cc1	G9a block 45µM
COc1ccc(Cn2c(=O)[nH]c3cc(C(=O)NCCCN4CCCCC4)ccc3c2=O)cc1	none

High-throughput results (PubChem)
